Screening data (PubChem)
An excerpt weighted towards active compounds, which were near 7.4% of everything screened.
p53 reactivator: re-activators of mutant p53 | AID 504706 | actives 0.063% (n = 320,000) | Potency, µM (titrated, usually from 92.2 µM), actives largely listed as activators | H1299 p53-A138V BP100-luciferase reporter, luminescence, 24 h; also: nearly all actives have a fitted effect of over 45% in size
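p53-null H1299 cells stably carrying temperature-sensitive p53-A138V and a BP100-luciferase reporter were pinned with compounds (4-point, 1:5 series) and held 24 hrs at 37 deg C. Luminescence was read 10 min after detection reagent.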
SMN2 splice enh: SMN2 splice variant enhancement; HEK293 SMN2-luciferase splicing reporter, luminescence, 30-36 h; Potency, µM (doses to about 46.1 µM), usual class: activators; actives 2.8% (n = 210,000); also: nearly all actives have a fitted effect of over 55% in size
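HEK293 cells carry an SMN2 […]–luciferase reporter in which exon 7 inclusion puts luciferase in frame. Cells were plated 10-12 h before compound addition, then incubated 30-36 h at 37C. ONE-Glo luminescence was read; sodium butyrate at 4.5 mM final served as control.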
Rab9 prom act: activates the Rab9 promoter. Huh7 Rab9 promoter-luciferase reporter, luminescence, 24 h. Potency, µM (doses to about 9.22 µM), actives largely listed as activators. actives 2.8% (n = 320,000). AID 485297; also: nearly all actives have a fitted effect of over 60% in size
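Luciferase signal after 10 min detection reagent at ambient indicates Rab9 promoter upregulation; stably transfected Huh7 cells were treated 24 h with compound in DMSO at 37 °C, 5% CO2.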
ELG1 genotox: inducers of genotoxicity in HEK293T ELG1-luciferase cells | AID 504466 | HEK293T ELG1-luciferase reporter, luminescence, 16 h | actives 1.3% (n = 330,000) | Potency, µM (highest dose often 46 µM), hits mostly activators; also: nearly all actives have a fitted effect of over 60% in size
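HEK293T cells expressing luciferase-tagged ELG1 were exposed to compound or DMSO vehicle for 16 hr at 37 °C and 5% CO2. Luciferase activity was then measured with ONE-Glo after 30 min at room temperature.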
FLuc counter: inhibits or activates purified firefly luciferase, miR-21 counter-screen; purified FLuc, Km substrates, luminescence inhibition; Potency, µM (series often up to 57.5 µM), most hits filed as inhibitors; actives 6.9% (n = 360,000); AID 588342; P08659; also: nearly all actives have a fitted effect of over 55% in size
Target sequence (P08659 whole entry, looked up): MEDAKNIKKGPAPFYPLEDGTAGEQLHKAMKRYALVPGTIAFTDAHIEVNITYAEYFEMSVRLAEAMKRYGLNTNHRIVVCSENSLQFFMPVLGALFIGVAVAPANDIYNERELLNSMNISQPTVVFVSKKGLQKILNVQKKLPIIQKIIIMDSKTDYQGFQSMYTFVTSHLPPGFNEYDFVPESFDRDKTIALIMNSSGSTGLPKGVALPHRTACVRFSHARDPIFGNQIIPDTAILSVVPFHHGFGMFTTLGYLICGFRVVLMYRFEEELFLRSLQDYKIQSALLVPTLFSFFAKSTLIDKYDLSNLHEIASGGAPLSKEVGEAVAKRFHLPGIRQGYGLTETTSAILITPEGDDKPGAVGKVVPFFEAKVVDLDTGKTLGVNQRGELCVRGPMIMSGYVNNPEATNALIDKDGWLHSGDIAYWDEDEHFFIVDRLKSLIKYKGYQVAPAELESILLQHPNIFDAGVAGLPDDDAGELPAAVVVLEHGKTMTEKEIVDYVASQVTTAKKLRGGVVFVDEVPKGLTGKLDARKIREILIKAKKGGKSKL
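Purified P. pyralis luciferase (10nM final) with 10uM D-luciferin and 10uM ATP (Km levels) in 50mM Tris acetate pH 7.5, 10mM Mg acetate, 0.01% Tween-20, 0.05% BSA; qHTS 6-point titration, ~60 µM downward; luminescence read.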
NPC1 prom act: activators of NPC1 promoter | AID 485313 | Huh7 NPC1 promoter luciferase reporter, 24 h | actives 2.4% (n = 320,000) | Potency, µM (top dose mostly 9.22 µM), most hits filed as activators; also: nearly all actives have a fitted effect of over 60% in size
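NPC1 promoter–luciferase Huh7 cells; 24 h compound; luminescence.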
Hits are given with their value; – = inactive; ? = inconclusive; · = no result given; [ ] = remark or other dose. Calls follow the shape of the dose curve; as a rule, active = well fitted curve in the direction sought with a large enough effect; inconclusive = small, poorly fitted or top-dose-only effect, or another doubt; inactive = no such curve, though single readings can be large; an effect the other way counts as inactive or inconclusive.

SMILES	p53 reactivator	SMN2 splice enh	Rab9 prom act	ELG1 genotox	FLuc counter	NPC1 prom act
Cc1ccc(CSCC(=O)N2CCN(c3ccccc3F)CC2)cc1	·	·	·	·	–	·
COc1cccc(NC(=O)CSc2nnc(-c3cc(C)n(-c4ccccc4)c3C)o2)c1	–	–	–	–	12µM	–
Cc1csc(NC(=O)CSc2nnc(NC(=O)COc3ccccc3)s2)n1	–	–	–	–	2.1µM	–
COc1cc(C(=O)Nc2ccc3[nH]c(=O)sc3c2)cc(OC)c1OC	·	?	·	·	–	·
Cc1cc(C(=O)CN2C(=O)c3ccccc3S2(=O)=O)c(C)n1-c1ccccc1	–	–	–	–	2.1µM	–
CCOc1ccc(-n2c(=O)c3sc4ccccc4c3n(Cc3ccc(F)cc3)c2=O)cc1	·	?	·	·	–	·
Clc1ccc(OCCSc2ncccn2)c(Br)c1	–	13µM	0.71µM	2.1µM	2.1µM	1.4µM
COc1ccc(NC(=O)c2cc(C3CC3)nc3c2cnn3C(C)C)cc1OC	–	·	–	–	–	–
COc1cc(OC)cc(-c2cc3nc(C)c(CCC(=O)O)c(C)n3n2)c1	–	–	–	–	15.1µM	–
O=c1oc2cc(Cl)ccc2n1CSc1nc2ccccc2s1	?	–	?	15µM	8.5µM	?
Cc1ccc(NC(=O)CCSc2ccccn2)cc1	?	14µM	3.2µM	?	6µM	3.5µM
CCOc1ccc(NC(=O)c2cnn(-c3ccc(C)c(Cl)c3)c2C2CCNCC2)cc1	·	·	·	·	–	·
Cc1ccc(C(=O)N/N=C\c2ccc(OC(=O)c3cccc(F)c3)cc2)cn1	–	·	–	–	–	–
Cc1cc(C)nc(N/N=C/c2cc(Br)ccc2O)n1	–	·	–	?	8.5µM	–
CC(Sc1nnc(Cc2ccccc2)o1)C(=O)Nc1ccccc1[N+](=O)[O-] (centres undefined)	?	·	–	–	–	–
O=C(Nc1ccc(N2CCOCC2)cc1)c1cc2c(s1)CCCCC2	–	–	–	–	19µM	–
CC/C(=N\Nc1ccccc1[N+](=O)[O-])c1ccc(O)cc1	–	·	–	–	26.9µM	–
Cc1ccc(C(=O)O/N=C/c2c(C(F)(F)F)nn(C)c2Sc2ccc(Cl)cc2)cc1	–	–	–	–	?	–
Oc1cncc(Cc2ccccc2)c1	–	·	–	–	–	–
O=C(Cc1ccccc1F)Nc1ccc(SC(F)F)cc1	?	12.6µM	1.58µM	?	5.36µM	3.98µM
CCOc1ccc(-n2c(=O)c3c4c(sc3n(CC(=O)Nc3cccc(C(F)(F)F)c3)c2=O)CCCCC4)cc1	·	–	·	·	–	·
O=C(Nc1cc(Cl)ccc1Cl)C1(c2cccs2)CCOCC1	·	·	·	·	–	·
O=C(N/N=C\c1cn[nH]c1-c1ccccc1)c1cccs1	–	–	–	–	23.9µM	–
N/C(=N\OC(=O)COc1cc(Cl)c(Cl)cc1Cl)c1ccccn1	–	11µM	1.1µM	?	2.4µM	0.79µM
O=C(Nc1cccc(C(F)(F)F)c1)c1cccnn1	–	·	–	–	–	–
SMILES	p53 reactivator	SMN2 splice enh	Rab9 prom act	ELG1 genotox	FLuc counter	NPC1 prom act
CCc1ccc(NC(=O)Cn2c(=O)n(Cc3ccc(C)cc3)c(=O)c3cccnc32)cc1	·	–	·	·	–	·
Cc1ccc(-n2cc(CN3CCN(C(=O)c4ncn[nH]4)CC3)c(-c3ccc(F)cc3)n2)cc1	–	·	–	–	9.53µM	–
CC(=O)Nc1ccc(C(=O)N/N=C/c2ccc(F)cc2)cc1	–	–	–	–	–	–
Clc1ccccc1-c1nnc(COc2ccccc2)o1	·	13µM	·	·	21µM	·
CC(=O)Oc1ccc(C(=O)Nc2ccc(C3(C#N)CCCC3)cc2)cc1	–	·	2µM	–	?	1.26µM
Cc1nnc(SCc2nc3ccccc3s2)n1-c1ccccc1	?	?	–	?	15µM	–
CC1(C(=O)Nc2cccc(C(F)(F)F)c2)Cc2ccccc2C(=O)O1 (centres undefined)	·	–	·	·	–	·
Cc1ccc(/C=C/C(=O)OCC(=O)NC(=O)NCc2ccco2)cc1	–	·	–	–	–	–
CC(C)NC(=S)NC(=O)c1ccc(Cl)cc1Cl	?	–[1.84 µM]	–	–	–	–
CC(C)n1cnnc1SCC(=O)Nc1ccc(N2CCCCC2)cc1	–	·	–	?	6.01µM	–
c1ccc2c(c1)ncn2CCCCOc1ccc2c(c1)CCC2	–	–	–	–	?	–
